Only some compounds are listed: those with a hit (about 4.4% of all), similar ones and a draw of the others.
TIM10 inh – inhibits growth of TIM10 yeast strain; S. cerevisiae TIM10 strain growth, BacTiter-Glo luminescence, 24 h; inhibition, % at 10 µM; actives 1.4% (n = 330,000); AID 463195;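 active means inhibition of 40% or more at the single tested concentration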;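 further: wild-type TIM10 isogenic control strain grown at permissive 25 °C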
tim23-1 inh – tim23-1 yeast growth inhibition | actives 1.3% (n = 330,000) | inhibition, % at 20 µM | S. cerevisiae tim23-1 growth, BacTiter-Glo luminescence, 24 h;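 active means growth inhibition of the mutant yeast at or above 50%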;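 further: temperature-sensitive mutant grown at 25 °C; plate controls were DMSO-treated mutant yeast for no effect and medium wells lacking yeast for full effect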
tim10-1 inh – growth inhibitors of tim10-1 mutant yeast | AID 463190 | actives 2.2% (n = 330,000) | inhibition, % at 20 µM | S. cerevisiae tim10-1 ts strain growth, BacTiter-Glo, 24 h;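 active means inhibition of at least 40%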;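 further: mutant grown at 25 °C; 0% = DMSO wells with yeast and 100% = wells holding no yeast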
Mot1-301 SUMO – inhibitors of SUMOylation pathway: yeast Mot1-301 growth rescue. actives 1% (n = 320,000). growth rescue, % at 18.8 µM. S. cerevisiae Mot1-301 growth rescue, ATP luminescence, 38.5C; percent above DMSO median, 100 means doubled;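 active means every valid replicate shows activation above 250% relative to neutral control wells; inactive means the rest, any valid replicate at or below 250%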;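 further: OY570 slx delta 5 strain wells were the positive control but not used for scaling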
PfHsp90 yeast 2 – inhibits growth of yeast expressing Plasmodium falciparum Hsp90. S. cerevisiae expressing PfHsp90, BacTiter-Glo ATP, 48 h; yeast lacking PDR1 and PDR3 efflux regulators. inhibition, % at 9.4 µM. AID 504621. actives 0.32% (n = 310,000);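 active means every replicate shows inhibition above about 80%, whatever the replicate mean, limit read from the data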;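 further: 0% = DMSO neutral controls and 100% = 20 µM radicicol positive controls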
Mot1 SUMO dose – inhibits SUMO pathway, affecting Mot1-301 yeast growth; shares compounds with Mot1-301 SUMO; S. cerevisiae Mot1-301 galactose growth, ATP luminescence, 24 h; -100 = growth of slx-deleted rescue strain; growth activity, percent, % at 42 µM; 2,300 tested, under 10 active; AID 493004;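 active means Signal drops as the depositor expects, and the fitted half-maximal dose is no more than ten times the top valid tested dose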;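 further: more negative values mean stronger growth rescue toward the control strain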
* marks the source's active call; other numbers are inactive results.

What do the screens show for `Cc1cccc(C(=O)OCC(=O)NC(=O)c2ccccc2)c1O`?
TIM10 inh: -1; tim23-1 inh: 1; tim10-1 inh: 10; Mot1-301 SUMO: 257; PfHsp90 yeast 2: -7

What do the screens show for `CCC(=O)N(c1nnc(SCC(=O)NN2C(=O)NC3(CCC(C)CC3)C2=O)s1)C1CC1` (centres undefined)?
TIM10 inh: 1; tim23-1 inh: 9; tim10-1 inh: -3; Mot1-301 SUMO: 7; PfHsp90 yeast 2: 23

What do the screens show for `CCN1C(=O)c2cccc3c(S(=O)(=O)Nc4ccc(OC)cc4OC)ccc1c23`?
TIM10 inh: 5; tim23-1 inh: 25; tim10-1 inh: 28; Mot1-301 SUMO: 768*; PfHsp90 yeast 2: 10; Mot1 SUMO dose: 0

Results for Cc1nnsc1C(=O)N1CCC(CO)(Cc2ccccc2Cl)CC1 ?
TIM10 inh: 1; tim23-1 inh: 5; tim10-1 inh: 9; Mot1-301 SUMO: active; PfHsp90 yeast 2: 7; Mot1 SUMO dose: 1

What do the screens show for `COc1cc(C(=O)OCC(=O)NCc2ccccc2)cc(NC(=O)c2ccco2)c1OC`?
TIM10 inh: -5; tim23-1 inh: -19; tim10-1 inh: 12; Mot1-301 SUMO: 383*; PfHsp90 yeast 2: -9; Mot1 SUMO dose: 0

What do the screens show for `COc1cccc(N(CC(=O)NC2CCCCC2)C(=O)CCC(=O)Nc2nc(C)cs2)c1`?
TIM10 inh: 10; tim23-1 inh: -6; tim10-1 inh: 5; Mot1-301 SUMO: -15; PfHsp90 yeast 2: -2

What do the screens show for `CCCOc1ccccc1C1NC(=O)NC(C)=C1C(=O)OCc1ccccc1` (centres undefined)?
TIM10 inh: 14; tim23-1 inh: 37; tim10-1 inh: 3; Mot1-301 SUMO: 735*; PfHsp90 yeast 2: -29; Mot1 SUMO dose: 0

How did CCNC(=S)NNC(=O)c1ccc(=O)n(Cc2ccccc2)c1 do in these assays?
TIM10 inh: -10; tim23-1 inh: -1; tim10-1 inh: -3; Mot1-301 SUMO: 834*; PfHsp90 yeast 2: -11; Mot1 SUMO dose: 0

What do the screens show for `CCN(CC)c1ccc(C=C2C(=O)OC(C)(C(C)(C)C)OC2=O)cc1` (centres undefined)?
TIM10 inh: 0; tim23-1 inh: 25; tim10-1 inh: 13; Mot1-301 SUMO: 0; PfHsp90 yeast 2: -15

How did COC(=O)C1CN(C(=O)C(C)Oc2ccc(F)cc2)c2ccccc2O1 (centres undefined) do in these assays?
TIM10 inh: 3; tim23-1 inh: 5; tim10-1 inh: 14; Mot1-301 SUMO: 748*; PfHsp90 yeast 2: -5; Mot1 SUMO dose: 0

Results for CCCNc1nc2ccccc2c(=O)[nH]1 ?
TIM10 inh: -1; tim23-1 inh: 4; tim10-1 inh: -6; Mot1-301 SUMO: 543*; PfHsp90 yeast 2: -15; Mot1 SUMO dose: 0

How did CCN(CC)CCNc1ncnc2c1sc1nc(N3CCOCC3)c3c(c12)CCCC3 do in these assays?
TIM10 inh: 24; tim23-1 inh: 16; tim10-1 inh: 9; Mot1-301 SUMO: -12; PfHsp90 yeast 2: -6

Results for CC(C)COc1cccc(C(=O)N(CC(=O)Nc2ccccc2C(F)(F)F)Cc2ccco2)c1 ?
TIM10 inh: 5; tim23-1 inh: 28; tim10-1 inh: 10; Mot1-301 SUMO: 1; PfHsp90 yeast 2: -11

Results for COc1ccc(OC)c(NC(=S)NCc2ccccc2OC)c1 ?
TIM10 inh: 15; tim23-1 inh: 27; tim10-1 inh: 23; Mot1-301 SUMO: 6; PfHsp90 yeast 2: -3

How did COc1ccccc1C(=O)NCCC(=O)Nc1cccc(S(=O)(=O)N2CCCC2)c1 do in these assays?
TIM10 inh: 5; tim23-1 inh: -6; tim10-1 inh: 0; Mot1-301 SUMO: 4

How did C/C=C(/C)C(=O)OC1c2c(ccc3ccc(=O)oc23)OC(C)(C)C1OC(=O)/C(C)=C\C (centres undefined) do in these assays?
TIM10 inh: 3; tim23-1 inh: 24; tim10-1 inh: 25; Mot1-301 SUMO: 730*; PfHsp90 yeast 2: 28; Mot1 SUMO dose: 1

What do the screens show for `O=C(COC(=O)c1ccc(S(=O)(=O)N2CCCCC2)cc1)NCc1ccccc1`?
TIM10 inh: -6; tim23-1 inh: 11; tim10-1 inh: 14; Mot1-301 SUMO: 12; PfHsp90 yeast 2: -1

How did Cc1nn(Cc2noc(C(=O)NC3CCC(C)CC3)n2)c(C)c1Br (centres undefined) do in these assays?
TIM10 inh: 10; tim23-1 inh: 16; tim10-1 inh: 31; Mot1-301 SUMO: -7; PfHsp90 yeast 2: -29

How did CC1CCCC(C)N1/N=C/c1cc(Br)cc(Br)c1O (centres undefined) do in these assays?
TIM10 inh: 30; tim23-1 inh: 39; tim10-1 inh: 34; Mot1-301 SUMO: 476*; PfHsp90 yeast 2: 9; Mot1 SUMO dose: -1

Results for CCn1cc(Br)c(C(=O)Nc2nccs2)n1 ?
TIM10 inh: 1; tim23-1 inh: -1; tim10-1 inh: 10; Mot1-301 SUMO: 1; PfHsp90 yeast 2: -23

Results for CCOC(=O)C1CCN(C(=O)COc2ccc(S(=O)(=O)N3CCOCC3)cc2C)CC1 ?
TIM10 inh: -25; tim23-1 inh: 5; tim10-1 inh: 18; Mot1-301 SUMO: 718*; PfHsp90 yeast 2: 15; Mot1 SUMO dose: 0

Results for COc1ccccc1NC(=S)NC(NC(=O)c1ccco1)C(Cl)(Cl)Cl (centres undefined) ?
TIM10 inh: 11; tim23-1 inh: 12; tim10-1 inh: 7; Mot1-301 SUMO: -8; PfHsp90 yeast 2: 21

How did COc1ccc(-c2cc(=O)oc3cc(OC(C)C(=O)NCCCn4ccnc4)ccc23)cc1 (centres undefined) do in these assays?
TIM10 inh: -9; tim23-1 inh: -9; tim10-1 inh: -9; Mot1-301 SUMO: -15; PfHsp90 yeast 2: -7

How did O=C(O/N=C1/CCCc2occc21)c1ccccc1 do in these assays?
TIM10 inh: 3; tim23-1 inh: 41; tim10-1 inh: 34; Mot1-301 SUMO: -6; PfHsp90 yeast 2: 9

What do the screens show for `Cc1ccc(NC(=O)CN(C)C(=O)c2cccc(Br)c2)cc1`?
TIM10 inh: -12; tim23-1 inh: 8; tim10-1 inh: 9; Mot1-301 SUMO: 695*; PfHsp90 yeast 2: -6; Mot1 SUMO dose: 0

What do the screens show for `COc1ccc(NC(=O)CSc2nccc(C)n2)cc1`?
TIM10 inh: -17; tim23-1 inh: 7; tim10-1 inh: -1; Mot1-301 SUMO: active; PfHsp90 yeast 2: 3; Mot1 SUMO dose: 0

How did CC(=O)c1ccc(NC(=O)CN(c2c(C)cccc2C)S(C)(=O)=O)cc1 do in these assays?
TIM10 inh: 0; tim23-1 inh: 0; tim10-1 inh: 0; Mot1-301 SUMO: 4; PfHsp90 yeast 2: -15

How did CC(C)(C)n1cnc2cc(NC(=O)c3ccc(Cl)cc3)ccc21 do in these assays?
TIM10 inh: 5; tim23-1 inh: 38; tim10-1 inh: -31; Mot1-301 SUMO: 562*; PfHsp90 yeast 2: -16; Mot1 SUMO dose: -1

How did Oc1ccccc1N=N/C(=N/Nc1ccccc1O)c1ccccc1 do in these assays?
TIM10 inh: 8; tim23-1 inh: -1; tim10-1 inh: -2; Mot1-301 SUMO: 6; PfHsp90 yeast 2: 19
